Reference: PubChem BioAssay (NCATS)
Results filed as inconclusive are left out. Calls of active or inactive are those of the source. Unless noted, calls follow the shape of the dose curve; as a rule, active = well fitted curve in the direction sought with a large enough effect; inconclusive = small, poorly fitted or top-dose-only effect, or another doubt; inactive = no such curve, though single readings can be large; an effect the other way counts as inactive or inconclusive.

Legend:
[1] = Cytometric Cell-Based qHTS for Inhibitors of the mTORC1 Signaling Pathway in MEF (Tsc2-/-, p53-/-) Cells (AID 2660);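 also: Tsc2 and p53 null MEFs carrying empty vector with compound for 24 h; percent of cells above a phospho-rpS6 to PI ratio cutoff in each well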
In short: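 Percent of cells positive for normalized phospho-S6 staining is reported, with the cutoff set from rapamycin (7.5 nM) versus DMSO wells. Tsc2-/-, p53-/- MEFs received compound for 24 hrs.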

[2] = High Content Imaging Cell-Based qHTS for Inhibitors of the mTORC1 Signaling Pathway in MEF (Tsc2-/-, p53-/-) Cells (AID 2666); settings: at 38.3 µM (top of the series);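 also: percent of cells scored positive for phospho-rpS6 Ser235/236 immunostaining by imaging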
In short: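 Inhibition of rpS6 phosphorylation is measured by immunofluorescence imaging in empty-vector Tsc2-/-, p53-/- mouse embryonic fibroblasts after 24 hrs compound exposure at 37 degree Celsius. Results are reported as % positive cells per well.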

[3] = High Content Imaging Cell-Based qHTS for Inhibitors of the mTORC1 Signaling Pathway in MEF Cells (AID 2667);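 also: Tsc2-/- p53-/- MEFs stably re-expressing wild-type Tsc2 exposed 24 h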
In short: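 Fixed-cell imaging of phospho-S6 (Ser235/236, Alexa-488) after 24 hrs of compound treatment at 37 degree Celsius. Signal was normalized to Hoechst, and thresholds from the highest and lowest wells split cells into % active versus % non-active.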

[4] = biological target: Ubiquitin carboxyl-terminal hydrolase 2 (Homo sapiens) (UniProt O75604); assay: qHTS Validation Assay for Inhibitors of Ubiquitin-specific Protease USP2a Using CHOP2 as the Reporter (AID 463106)
Sequence of Ubiquitin carboxyl-terminal hydrolase 2 (Homo sapiens) (O75604 whole entry, looked up): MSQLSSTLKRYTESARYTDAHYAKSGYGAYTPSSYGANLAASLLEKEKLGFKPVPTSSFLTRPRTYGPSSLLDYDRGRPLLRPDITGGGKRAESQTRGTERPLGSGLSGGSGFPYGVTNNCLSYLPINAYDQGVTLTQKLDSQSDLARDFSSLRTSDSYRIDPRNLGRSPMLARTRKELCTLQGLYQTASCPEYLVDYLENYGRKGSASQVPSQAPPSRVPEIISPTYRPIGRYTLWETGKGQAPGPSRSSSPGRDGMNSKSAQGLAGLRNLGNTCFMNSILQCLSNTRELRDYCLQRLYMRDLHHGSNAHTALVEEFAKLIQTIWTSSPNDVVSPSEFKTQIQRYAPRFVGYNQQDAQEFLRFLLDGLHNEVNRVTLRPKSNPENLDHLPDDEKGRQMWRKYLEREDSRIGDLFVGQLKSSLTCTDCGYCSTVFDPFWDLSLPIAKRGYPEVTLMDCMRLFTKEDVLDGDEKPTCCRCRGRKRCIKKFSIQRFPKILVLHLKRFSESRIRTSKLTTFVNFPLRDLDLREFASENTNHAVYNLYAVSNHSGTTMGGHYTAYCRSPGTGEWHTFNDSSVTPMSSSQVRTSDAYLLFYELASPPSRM
In short: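 Inhibition is expressed relative to NEM as the full-inhibition control, with concentration-response curves classed by fit quality, magnitude and activity. Enzyme (USP2 core, 10nM) meets 25nM Ub-CHOP2 after compound preincubation; readings are taken at 60min.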

[5] = biological target: Tumor susceptibility gene 101 protein (Homo sapiens) (UniProt Q99816); assay: qHTS Validation Assay for Iinhibitors of HIV-1 Budding by Blocking the Interaction of PTAP/TSG101 (AID 485342; calls by dose curve)
Sequence of Tumor susceptibility gene 101 protein (Homo sapiens) (Q99816 whole entry, looked up, the tested form may be a part): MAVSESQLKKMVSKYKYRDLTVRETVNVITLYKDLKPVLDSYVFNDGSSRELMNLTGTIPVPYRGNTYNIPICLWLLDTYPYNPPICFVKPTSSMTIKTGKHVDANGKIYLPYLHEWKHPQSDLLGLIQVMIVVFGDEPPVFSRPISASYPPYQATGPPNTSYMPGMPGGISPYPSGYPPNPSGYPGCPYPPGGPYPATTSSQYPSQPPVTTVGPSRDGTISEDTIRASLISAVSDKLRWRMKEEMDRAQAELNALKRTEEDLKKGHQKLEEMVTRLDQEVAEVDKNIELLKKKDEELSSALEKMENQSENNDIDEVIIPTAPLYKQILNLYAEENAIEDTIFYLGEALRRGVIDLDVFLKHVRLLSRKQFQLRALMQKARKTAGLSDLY
In short: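 Fluorescence anisotropy measured PTAP-Tsg101 interaction. Final concentrations were 10 uM protein domain and 50 nM labeled peptide, equilibrated 20 min at room temperature.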

[6] = qHTS Validation Assay to Find Inhibitors of Chronic Active B-Cell Receptor Signaling (AID 485345; active = well fitted curve in the direction sought with a large enough effect in the main read-out, with a control signal flat, not every such curve was filed as active)
In short: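 TMD8 ABC-DLBCL cells with dox-inducible green luciferase–IκBα fusion and red native luciferase; compounds 46 uM–3 nM, 4 h at 37C with doxycycline in 0.5% FBS IMDM. Green/red ratio normalized to basal and 10 uM MG-132.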

[7] = biological target: Beta-2 adrenergic receptor (Homo sapiens) (UniProt P07550); assay: qHTS validation assay of beta-arrestin-biased ligands of beta2-adrenergic receptor (AID 485366)
Sequence of Beta-2 adrenergic receptor (Homo sapiens) (P07550 whole entry, looked up): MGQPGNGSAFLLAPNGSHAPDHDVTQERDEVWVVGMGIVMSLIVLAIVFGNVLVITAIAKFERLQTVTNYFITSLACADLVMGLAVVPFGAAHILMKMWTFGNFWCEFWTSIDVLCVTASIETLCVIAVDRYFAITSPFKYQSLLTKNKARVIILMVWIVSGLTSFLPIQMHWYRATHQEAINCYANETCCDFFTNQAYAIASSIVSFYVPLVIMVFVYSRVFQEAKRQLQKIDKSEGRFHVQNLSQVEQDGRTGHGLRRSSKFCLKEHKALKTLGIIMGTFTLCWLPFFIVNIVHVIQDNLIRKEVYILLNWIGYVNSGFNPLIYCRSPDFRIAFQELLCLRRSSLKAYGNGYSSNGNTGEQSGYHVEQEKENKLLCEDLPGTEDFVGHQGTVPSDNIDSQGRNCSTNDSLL
In short: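 Screening used a titration range of up to 46 microM in a beta-arrestin recruitment Tango luciferase assay. Cells in 1% FBS medium were treated 18 hr at 37 degrees C, and luminescence was normalized to %Activity.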

[8] = biological target: Thioredoxin reductase 1, cytoplasmic (Rattus norvegicus) (UniProt O89049); assay: qHTS Assay for Substrates of Mammalian Selenoprotein Thioredoxin Reductase 1 (TrxR1) (AID 488772);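 also: a drop in NADPH fluorescence below the no-compound background marks a TrxR1 substrate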
Sequence of Thioredoxin reductase 1, cytoplasmic (Rattus norvegicus) (O89049 whole entry, looked up): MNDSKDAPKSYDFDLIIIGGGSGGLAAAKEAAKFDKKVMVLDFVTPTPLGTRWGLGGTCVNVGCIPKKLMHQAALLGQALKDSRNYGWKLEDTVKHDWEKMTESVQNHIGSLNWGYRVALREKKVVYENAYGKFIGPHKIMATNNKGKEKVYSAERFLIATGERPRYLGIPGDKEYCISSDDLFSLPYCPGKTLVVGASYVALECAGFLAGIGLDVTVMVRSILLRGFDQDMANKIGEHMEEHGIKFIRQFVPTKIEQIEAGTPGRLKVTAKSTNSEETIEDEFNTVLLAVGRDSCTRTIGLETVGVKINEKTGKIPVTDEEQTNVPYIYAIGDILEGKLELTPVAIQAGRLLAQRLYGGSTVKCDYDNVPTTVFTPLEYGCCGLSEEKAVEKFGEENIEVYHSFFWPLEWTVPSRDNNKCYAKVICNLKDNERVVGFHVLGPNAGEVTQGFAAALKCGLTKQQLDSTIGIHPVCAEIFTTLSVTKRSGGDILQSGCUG
In short: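 In this dual-purpose format, potential substrates are identified from the first fluorescence read after selenite addition, not from the 8-minute delta. Rat enzyme is preincubated with NADPH and then with compound at ~22 deg C.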

[9] = biological target: Thioredoxin reductase 1, cytoplasmic (Rattus norvegicus) (UniProt O89049); assay: qHTS Assay for Inhibitors of Mammalian Selenoprotein Thioredoxin Reductase 1 (TrxR1) (AID 488773); settings: Potency: inhibition; also: potency is read from the fitted curve at half-maximal effect; nearly all actives have a fitted effect of over 40% in size
In short: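 Inhibition is scored from the loss of NADPH fluorescence between first and last reads of an 8-min kinetic run. Selenite (400 uM) was the substrate, added after 15 min compound preincubation at room temperature.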

[10] = biological target: Flap endonuclease 1 (Homo sapiens) (UniProt P39748); assay: qHTS Validation Assay for the Inhibitors of Human Flap endonuclease 1 (FEN1) (AID 488816); also: potency is read from the fitted curve at half-maximal effect
In short: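 Steps: add FEN1 (10 nM reagent) or buffer only; pin compounds; hold 15 min at room temperature; start with substrate, 50 nM final; read at 0 and 15 min; correct, normalize and fit a four-parameter Hill curve.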

[11] = biological target: M-phase phosphoprotein 8 (Homo sapiens) (UniProt Q99549); assay: qHTS Validation Assay for Inhibitors for MPP8 Chromodomain Interactions with Methylated Histone Tails (AID 488949); also: potency is read from the fitted curve at half-maximal effect; nearly all actives have a fitted effect of over 55% in size
In short: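 Disruption of the preformed MPP8–trimethyl-H3K9 peptide complex (both 50 nM, 30 min, RT) is measured after 30 min compound exposure, using AlphaScreen proximity beads; aurintricarboxylic acid titration serves as plate control.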

[12] = biological target: Chromobox protein homolog 1 (Homo sapiens) (UniProt P83916); assay: qHTS Validation Assay for Inhibitors of HP1-beta Chromodomain Interactions with Methylated Histone Tails (AID 488953); also: potency is read from the fitted curve at half-maximal effect; nearly all actives have a fitted effect of over 50% in size
Sequence of Chromobox protein homolog 1 (Homo sapiens) (P83916 whole entry, looked up): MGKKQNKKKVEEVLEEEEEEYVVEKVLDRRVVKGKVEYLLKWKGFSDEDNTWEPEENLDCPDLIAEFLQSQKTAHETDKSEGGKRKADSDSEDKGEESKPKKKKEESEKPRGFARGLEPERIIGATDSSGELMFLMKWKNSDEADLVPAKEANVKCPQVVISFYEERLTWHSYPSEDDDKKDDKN
In short: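 AlphaScreen proximity readout: streptavidin donor and Ni-chelate acceptor beads, 10 ug/mL final, 30 min dark, RT. Complex of 50 nM HP1-beta and 50 nM b-H3(1-18)K9me3 formed 30 min, then compound-treated 30 min; PBS pH 7.4/0.01% Tween-20.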

[13] = biological target: Methanococcus maripaludis chaperonin (MmCpn) (UniProt Q6LX38); assay: High-Throughput Screening for Modulators of Cytosolic Chaperonin Activity: MmCpn Primary Screen (AID 488978);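 also: 50 nM MmCpn enzyme hydrolysing 30 µM ATP at 37 °C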
In short: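 Measures ATPase turnover of the M. maripaludis chaperonin (50 nM final) against 30 uM ATP over 10 min at 37C, with compound added 5 min beforehand at room temperature. ADP is quantified by HTRF immunodetection.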

[14] = biological target: D(1A) dopamine receptor (Homo sapiens) (UniProt P21728); assay: HTS Assay for Allosteric Agonists of the Human D1 Dopamine Receptor: Primary Screen for Agonists (AID 488981)
Sequence of D(1A) dopamine receptor (Homo sapiens) (P21728 whole entry, looked up): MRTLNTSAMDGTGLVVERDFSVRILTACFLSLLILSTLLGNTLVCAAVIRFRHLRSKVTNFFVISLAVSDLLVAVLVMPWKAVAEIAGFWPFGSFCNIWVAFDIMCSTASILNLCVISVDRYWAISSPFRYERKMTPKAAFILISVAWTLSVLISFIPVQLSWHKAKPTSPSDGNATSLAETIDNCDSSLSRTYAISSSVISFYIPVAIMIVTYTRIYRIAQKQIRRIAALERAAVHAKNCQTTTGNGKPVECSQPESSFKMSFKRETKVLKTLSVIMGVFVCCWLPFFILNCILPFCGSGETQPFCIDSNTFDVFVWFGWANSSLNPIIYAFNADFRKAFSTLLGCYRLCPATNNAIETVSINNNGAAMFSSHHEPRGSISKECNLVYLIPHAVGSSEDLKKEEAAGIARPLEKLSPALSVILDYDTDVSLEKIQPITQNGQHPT
In short: (§1)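 Tetracycline-induced HEK293 T-REx cells force-coupled to calcium signalling were incubated overnight at 30 C and dye-loaded at room temperature. Calcium flux over 180 s after compound addition flagged agonists; a further 180 s read after EC20 dopamine flagged potentiators.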

[15] = biological target: D(1A) dopamine receptor (Homo sapiens) (UniProt P21728); assay: HTS Assay for Allosteric Agonists of the Human D1 Dopamine Receptor: Primary Screen for Potentiators (AID 488982)
In short: as §1

[16] = biological target: D(1A) dopamine receptor (Homo sapiens) (UniProt P21728); assay: HTS Assay for Allosteric Agonists of the Human D1 Dopamine Receptor: Primary Screen for Antagonists (AID 488983);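 also: calcium flux response to an EC80 dopamine challenge measured with no-wash dye; nearly all actives have a fitted effect of over 65% in size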
In short: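 Calcium flux readout, no-wash dye, inducible HEK293 T-REx D1 line (force-coupled). Compound added after 10 s baseline, 180 s kinetic read; then dopamine at EC80, further 180 s read.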

[17] = Validation screen for small molecules that induce genotoxicity in human embryonic kidney (HEK293T) cells expressing luciferase-tagged ELG1 (AID 493106)
In short: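 qHTS format; 2,000 HEK293T ELG1-luc cells/well; 23 nL compound via pin tool; 16 hr, 37 °C/5% CO2; ONE-Glo, 30 min RT; luminescence read.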

[18] = biological target: ATPase family AAA domain-containing protein 5 (Homo sapiens) (UniProt Q96QE3); assay: Validation screen for small molecules that inhibit ELG1-dependent DNA repair in human embryonic kidney (HEK293T) cells expressing luciferase-tagged ELG1 (AID 493107);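 also: cells co-treated with the DNA-damaging agent 5-fluorouridine alongside compound; inhibitors lower the ELG1-luciferase luminescence signal; nearly all actives have a fitted effect of over 70% in size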
In short: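 ELG1-luciferase HEK293T reporter; 5-fluorouridine + compound/DMSO, 16 hr, 37 °C, 5% CO2; ONE-Glo 30 min RT; luminescence read, qHTS format.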

[19] = biological target: phosphoglycerate mutase (Leishmania major) (UniProt Q4Q090); assay: qHTS Validation Assay to Find Inhibitors of Phosphoglycerate Mutase (AID 504548);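 also: end-point luminescence from Kinase-GloPlus after the PGAM reaction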
Sequence of phosphoglycerate mutase (Leishmania major) (Q4Q090 1-553): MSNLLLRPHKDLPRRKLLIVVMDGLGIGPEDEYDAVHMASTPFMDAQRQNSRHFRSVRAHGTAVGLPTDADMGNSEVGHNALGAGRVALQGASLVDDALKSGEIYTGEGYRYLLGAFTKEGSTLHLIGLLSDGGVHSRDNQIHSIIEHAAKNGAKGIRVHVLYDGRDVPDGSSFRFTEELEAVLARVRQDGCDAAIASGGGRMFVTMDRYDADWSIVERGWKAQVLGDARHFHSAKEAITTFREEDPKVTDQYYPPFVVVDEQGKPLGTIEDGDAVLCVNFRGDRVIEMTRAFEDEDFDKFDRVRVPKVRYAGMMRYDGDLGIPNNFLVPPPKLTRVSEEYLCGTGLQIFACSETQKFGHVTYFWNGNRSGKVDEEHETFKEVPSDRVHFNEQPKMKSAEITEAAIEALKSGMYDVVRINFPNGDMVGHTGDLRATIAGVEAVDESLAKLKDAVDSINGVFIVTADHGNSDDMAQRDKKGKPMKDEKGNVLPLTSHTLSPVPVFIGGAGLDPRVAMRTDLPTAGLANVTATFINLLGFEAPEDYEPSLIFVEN
In short: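 Inhibition of L. major PGAM was assessed by Kinase-GloPlus luminescence following a 45-minute room-temperature reaction with enzyme at 1.25nM final.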

[20] = biological target: Ubiquitin carboxyl-terminal hydrolase 1 (Homo sapiens) (UniProt O94782); assay: Inhibitors of USP1/UAF1: Pilot qHTS (AID 504865);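 also: rhodamine fluorescence freed from ubiquitin-rhodamine substrate followed over time; top concentration of the series differs between compounds; nearly all actives have a fitted effect of over 35% in size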
Sequence of Ubiquitin carboxyl-terminal hydrolase 1 (Homo sapiens) (O94782 whole entry, looked up): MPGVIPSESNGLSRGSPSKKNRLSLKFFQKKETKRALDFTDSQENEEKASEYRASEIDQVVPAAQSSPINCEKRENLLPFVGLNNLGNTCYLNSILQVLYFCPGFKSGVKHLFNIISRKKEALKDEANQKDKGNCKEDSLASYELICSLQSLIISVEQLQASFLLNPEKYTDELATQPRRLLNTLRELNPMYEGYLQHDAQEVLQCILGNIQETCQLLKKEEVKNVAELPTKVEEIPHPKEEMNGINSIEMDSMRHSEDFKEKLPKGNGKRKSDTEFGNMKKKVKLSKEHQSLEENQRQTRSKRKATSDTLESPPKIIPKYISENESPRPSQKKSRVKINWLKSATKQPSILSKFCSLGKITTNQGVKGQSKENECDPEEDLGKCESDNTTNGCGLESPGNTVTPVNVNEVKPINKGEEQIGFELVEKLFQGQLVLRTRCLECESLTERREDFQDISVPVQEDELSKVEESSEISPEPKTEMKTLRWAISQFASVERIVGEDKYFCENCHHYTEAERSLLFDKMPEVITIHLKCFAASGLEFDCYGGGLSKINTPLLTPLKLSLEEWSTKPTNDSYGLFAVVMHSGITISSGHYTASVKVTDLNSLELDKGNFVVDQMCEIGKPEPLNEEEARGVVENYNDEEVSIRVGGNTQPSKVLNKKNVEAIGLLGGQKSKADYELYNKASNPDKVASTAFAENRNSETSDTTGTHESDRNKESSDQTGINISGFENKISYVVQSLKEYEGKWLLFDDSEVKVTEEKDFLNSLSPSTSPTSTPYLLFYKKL
In short: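 Kinetic fluorescence assay: 1nM USP1/UAF1, 15 min compound preincubation, then 150nM Ub-Rho; 480/540 nm.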

[21] = NS1 protein of Zika virus - qHTS assay to identify small molecule inhibitors in human HEK 293 cells (AID 1347053); also: nearly all actives have a fitted effect of over 55% in size
In short: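 Compound-treated (1 h pre-infection) HEK 293 cells infected with ZIKV MR766, MOI = 0.5; after 24 h at 37 C, NS1 read by TR-FRET; data normalized to uninfected and infected controls.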

[22] = biological target: T1, Tyrosine-protein phosphatase non-receptor type substrate 1 (Homo sapiens) + Leukocyte surface antigen CD47 (Homo sapiens) (UniProt P78324+Q08722); assay: CD47-SIRPalpha protein protein interaction - HTRF assay qHTS validation (AID 1347058; active = well fitted curve in the direction sought with a large enough effect in the signal ratio, not every such curve was filed as active; the % refers to the signal ratio)
T1 sequence (P78324 whole entry, looked up, the tested form may be a part): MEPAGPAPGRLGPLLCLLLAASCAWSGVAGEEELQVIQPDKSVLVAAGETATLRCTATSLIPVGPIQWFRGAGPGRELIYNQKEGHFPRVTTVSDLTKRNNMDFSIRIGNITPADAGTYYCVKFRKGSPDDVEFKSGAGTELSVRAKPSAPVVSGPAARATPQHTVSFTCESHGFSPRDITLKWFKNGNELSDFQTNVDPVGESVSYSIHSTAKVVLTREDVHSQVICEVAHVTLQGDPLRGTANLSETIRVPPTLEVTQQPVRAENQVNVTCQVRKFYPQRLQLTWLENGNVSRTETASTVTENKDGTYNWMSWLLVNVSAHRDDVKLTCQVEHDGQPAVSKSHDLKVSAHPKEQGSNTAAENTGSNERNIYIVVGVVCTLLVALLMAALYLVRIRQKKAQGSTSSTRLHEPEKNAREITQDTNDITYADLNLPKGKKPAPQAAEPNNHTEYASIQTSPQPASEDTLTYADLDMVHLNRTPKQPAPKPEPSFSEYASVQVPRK
T1 sequence (Q08722 whole entry, looked up, the tested form may be a part): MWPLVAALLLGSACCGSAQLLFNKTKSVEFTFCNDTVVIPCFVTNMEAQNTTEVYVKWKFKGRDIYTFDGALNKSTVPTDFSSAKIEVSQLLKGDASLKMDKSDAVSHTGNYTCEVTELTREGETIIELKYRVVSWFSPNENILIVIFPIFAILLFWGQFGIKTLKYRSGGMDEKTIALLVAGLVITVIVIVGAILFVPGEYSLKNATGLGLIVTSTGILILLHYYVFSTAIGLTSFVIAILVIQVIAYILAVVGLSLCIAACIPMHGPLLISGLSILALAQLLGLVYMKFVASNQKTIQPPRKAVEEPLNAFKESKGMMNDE
In short: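 Soluble extracellular domains (6His-CD47, Avi-tag-biotinylated SIRPalpha) in PBS pH 7.4 with 0.05% IGEPAL CA-630. Compounds were preincubated 30 min at RT with CD47 and anti-His-Eu, then SIRPalpha and SAV-XL665 were added. TR-FRET 665/615 ratio.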

[23] = biological target: T1, Tyrosine-protein phosphatase non-receptor type substrate 1 (Homo sapiens) + Leukocyte surface antigen CD47 (Homo sapiens); assay: CD47-SIRPalpha protein protein interaction - Alpha assay qHTS validation (AID 1347059);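 also: bead proximity luminescence from CD47 binding SIRPalpha after compound preincubation with SIRPalpha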
In short: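 In PBS (pH 7.4) with 0.05% IGEPAL CA-630, compound is preincubated with biotin-Avi-SIRPalpha ectodomain before His-CD47 ectodomain and affinity beads are added. Light-protected room-temperature incubations; AlphaScreen readout.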

[24] = biological target: N-terminal Xaa-Pro-Lys N-methyltransferase 1 (Homo sapiens) (UniProt Q9BV86); assay: qHTS Assay for Inhibitors of N-terminal methyltransferase 1 (NTMT1): LOPAC validation of the NTMT1 SAHH-coupled ThioGlo3 Assay (AID 1347143);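 also: SAH from peptide methylation measured as thiol fluorescence via SAHH coupling and ThioGlo3; potency is read from the fitted curve at half-maximal effect; nearly all actives have a fitted effect of over 70% in size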
In short: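 In this qHTS pilot against the LOPAC set, 125nM NTMT1 met compounds tested at multiple concentrations, and fluorescence was normalized to background.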

[25] = test system: Zika virus NS2B-NS3 protease (unlinked); assay: Optimization of GU AMC qHTS for Zika virus inhibitors: Unlinked NS2B-NS3 protease assay (AID 1347151); also: nearly all actives have a fitted effect of over 80% in size
In short: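 Percent inhibition is derived from the 15-min change in AMC fluorescence, normalized against no-inhibitor and no-enzyme controls, then fitted to a 4-parameter Hill curve. Aprotinin was the intraplate control.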

[26] = qHTS to identify inhibitors of the type 1 interferon - major histocompatibility complex class I in skeletal muscle: primary screen against the NCATS LOPAC collection (AID 1347405);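 also: human myoblasts with HiBiT tag on endogenous HLA-B stimulated by IFN-beta; lytic HiBiT luminescence reporting HLA-B protein level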
In short: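 HLA-B HiBiT myoblasts, IFN-b 4 ng/ml, dexamethasone-free medium; compounds 7-pt 1:4.3 titration, top 46 uM final; 24 h at 37 C; Nano-Glo HiBiT lytic reagent, 10 min RT, luminescence.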

[27] = qHTS for inhibitors of adenylyl cyclases using a fission yeast platform: a pilot screen against the NCATS LOPAC library (AID 1347410)
In short: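 Growth medium went into the plates first, then compounds were pinned (final up to 57 µM), then CHP2027 yeast were added. Plates were incubated overnight (18 h) at 30C in the dark, and GFP was measured by laser scanning cytometry.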

[28] = biological target: Calcium and integrin-binding protein 1 (Homo sapiens) (UniProt Q99828); assay: Validation qHTS for Identification of Calcium Integrin Binding protein 1 (CIB1) Competitor (AID 1508618)
In short: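 In this qHTS validation, the LOPAC set (up to 114 uM) was tested for blocking CIB1 binding to a fluorescein-tagged alphaIIb peptide, with FP detection at 480/540 nm.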

[29] = biological target: Metallo-beta-lactamase type 2 (Klebsiella pneumoniae) (UniProt C7C422); assay: qHTS to identify inhibitors of the New Delhi Metallo-beta-lactamase (NDM): assay validation screen against the NCATS LOPAC Collection (AID 1794843); also: potency is read from the fitted curve at half-maximal effect
In short: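 Nitrocefin hydrolysis (50 uM substrate stock) by NDM-1, 2 nM final, was followed by 485 nm absorbance after compound preincubation; buffer was 50 mM HEPES pH 7.0, 1 uM ZnSO4, 0.01% Tween20.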

[30] = biological target: Glutathione peroxidase 1 (Homo sapiens) (UniProt P07203); assay: Primary qHTS Assay for Inhibitors of Recombinant Selenoprotein Glutathione Peroxidase 1 (GPX1) (AID 1845191); also: nearly all actives have a fitted effect of over 65% in size
Sequence of Glutathione peroxidase 1 (Homo sapiens) (P07203 whole entry, looked up): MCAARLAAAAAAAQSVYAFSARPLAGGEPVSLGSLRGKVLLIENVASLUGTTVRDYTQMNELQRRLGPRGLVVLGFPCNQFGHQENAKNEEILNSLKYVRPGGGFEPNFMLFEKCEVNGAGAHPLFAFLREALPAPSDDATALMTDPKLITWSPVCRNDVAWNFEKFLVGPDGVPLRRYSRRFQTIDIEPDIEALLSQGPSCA
In short: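 GPX1 10 nM, GR 100 nM, GSH 1 mM, NADPH 0.5 mM, CHP 0.5 mM (final). 30-min cpd preincubation, RT. Ex340/Em450 read t=0, t=15 min.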

Measured: Potency

N.N.O=C(O)C1(C(=O)O)CCC1.[Pt+2]
active: [9] 0.267 µM | [10] 29.9 µM | [11] 3.77 µM | [12] 20 µM | [24] 12.6 µM | [29] 3.98 µM
inactive: [1] | [2] | [3] | [4] | [5] | [6] | [7] | [8] | [13] | [14] | [15] | [16] | [17] | [18] | [19] | [20] | [21] | [22] | [23] | [25] | [26] | [27] | [28] | [30]
